Assay results published in the supplement of paper PMC10849652.
The full data set covers some 8,800 targets. This sample favours those with a hit. About 0.5% of all pairs of compound and target were hits.

Columns and labels:
Experiment in all cases: log2 fold change, soluble protein after heating vs DMSO (PISA); higher = thermal stabilisation; K562 lysate, 10 uM; active = over 0.2 and 3.5 SD of the protein, either way, in both replicates (recomputed)
[1] = compound: C1=CC=C(C=C1)[C@H](COC2=CC3=C(C=C2)NC(=O)N3)NC(=O)C4=CC=CN(C4=O)CC5=CC(=C(C=C5)F)F
How it was run: (§1)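 K562 pellets were dounce-homogenised in PBS pH 7.4 with 1 mM MgCl2, and the crude extract at 1 mg/mL protein was treated with 10 μM compound for 30 min. Aliquots were heated for 3 min across 48°C-58°C, pooled, and brought to 0.5% NP-40 at 4°C; soluble protein was the supernatant after 21,000xg for 90 min. Soluble protein was quantified by TMTpro 16plex LC-MS/MS with channel sums equalised, and reported as log2 fold change in thermal stability against DMSO controls, with values from duplicates.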

[2] = compound: CC1=C(SC2=C1C(=N[C@H](C3=NN=C(N32)C)CC(=O)N)C4=CC=C(C=C4)Cl)C
How it was run: as §1

[3] = compound: CC1=C2C(=CC=C1)N=C(N(C2=O)C3=CC=CC=C3C)CN4C=NC5=C(N=CN=C54)N
How it was run: as §1

[4] = compound: Cc1sc2c(c1C)C(c1ccc(Cl)cc1)=N[C@@H](CC(=O)OC(C)(C)C)c1nnc(C)n1-2
How it was run: as §1

[5] = compound: c1ccc([C@@H]2C[C@H]2NC2CCNCC2)cc1
How it was run: as §1

Measured: log2 fold change

CDAN1 (UniProt Q8IWY9)
Sequence of UniProt Q8IWY9 (Q8IWY9 whole entry, looked up): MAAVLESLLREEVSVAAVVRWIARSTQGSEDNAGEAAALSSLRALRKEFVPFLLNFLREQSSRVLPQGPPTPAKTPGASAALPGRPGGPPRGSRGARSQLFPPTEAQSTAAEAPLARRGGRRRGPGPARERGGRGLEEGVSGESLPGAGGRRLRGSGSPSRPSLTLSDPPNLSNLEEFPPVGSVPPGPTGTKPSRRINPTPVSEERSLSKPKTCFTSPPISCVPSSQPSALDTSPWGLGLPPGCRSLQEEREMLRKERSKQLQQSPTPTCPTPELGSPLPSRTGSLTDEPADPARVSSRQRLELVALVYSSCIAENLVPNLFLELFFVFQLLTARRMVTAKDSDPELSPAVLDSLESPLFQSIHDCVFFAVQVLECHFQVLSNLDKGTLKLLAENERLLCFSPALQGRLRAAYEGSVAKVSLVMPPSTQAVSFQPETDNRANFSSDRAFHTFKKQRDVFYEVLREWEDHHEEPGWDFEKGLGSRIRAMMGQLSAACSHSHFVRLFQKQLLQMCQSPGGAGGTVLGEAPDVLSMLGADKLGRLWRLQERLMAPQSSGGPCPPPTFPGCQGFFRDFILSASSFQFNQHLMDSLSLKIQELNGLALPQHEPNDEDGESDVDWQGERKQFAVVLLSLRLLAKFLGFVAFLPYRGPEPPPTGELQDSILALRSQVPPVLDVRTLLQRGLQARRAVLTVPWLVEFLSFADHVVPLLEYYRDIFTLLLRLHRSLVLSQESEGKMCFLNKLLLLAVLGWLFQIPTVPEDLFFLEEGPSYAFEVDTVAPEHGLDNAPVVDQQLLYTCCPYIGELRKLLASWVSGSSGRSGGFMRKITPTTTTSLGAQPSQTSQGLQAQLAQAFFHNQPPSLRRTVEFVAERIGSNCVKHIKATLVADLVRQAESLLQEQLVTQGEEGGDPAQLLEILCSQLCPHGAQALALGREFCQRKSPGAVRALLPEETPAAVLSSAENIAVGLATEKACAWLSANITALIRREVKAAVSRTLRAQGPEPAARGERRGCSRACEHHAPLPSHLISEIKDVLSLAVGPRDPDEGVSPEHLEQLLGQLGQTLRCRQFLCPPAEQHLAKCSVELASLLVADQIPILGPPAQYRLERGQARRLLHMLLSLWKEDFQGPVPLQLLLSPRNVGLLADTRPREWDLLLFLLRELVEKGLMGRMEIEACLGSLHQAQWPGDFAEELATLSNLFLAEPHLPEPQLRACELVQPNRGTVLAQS
inactive: [1] -0.011 | [2] 0.011 | [3] 0.062 | [4] 0.026 | [5] 0.005

BRAT1 (UniProt Q6PJG6)
inactive: [1] -0.043 | [2] -0.005 | [3] 0.027 | [4] 0.005 | [5] 0.003

CDK17 isoform 2 (UniProt Q00537)
Sequence of UniProt Q00537 (Q00537 whole entry, looked up): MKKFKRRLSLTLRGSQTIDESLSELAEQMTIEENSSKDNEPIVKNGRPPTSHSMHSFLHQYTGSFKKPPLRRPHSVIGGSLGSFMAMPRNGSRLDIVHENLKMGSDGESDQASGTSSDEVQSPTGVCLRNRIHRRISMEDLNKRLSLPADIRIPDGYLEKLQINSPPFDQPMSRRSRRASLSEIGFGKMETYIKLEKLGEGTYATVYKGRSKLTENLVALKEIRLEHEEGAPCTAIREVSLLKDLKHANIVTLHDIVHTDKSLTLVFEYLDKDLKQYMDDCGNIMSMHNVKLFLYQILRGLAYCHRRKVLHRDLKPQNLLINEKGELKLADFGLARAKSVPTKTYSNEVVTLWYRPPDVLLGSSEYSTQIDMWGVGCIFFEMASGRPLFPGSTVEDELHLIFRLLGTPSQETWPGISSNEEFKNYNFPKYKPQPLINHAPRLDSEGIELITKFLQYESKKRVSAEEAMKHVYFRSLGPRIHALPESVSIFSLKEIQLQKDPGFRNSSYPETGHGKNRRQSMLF
inactive: [1] 0.072 | [2] 0.099 | [3] 0.109 | [4] 0.072 | [5] -0.146

CDK8 (UniProt P49336)
Sequence of UniProt P49336 (P49336 whole entry, looked up): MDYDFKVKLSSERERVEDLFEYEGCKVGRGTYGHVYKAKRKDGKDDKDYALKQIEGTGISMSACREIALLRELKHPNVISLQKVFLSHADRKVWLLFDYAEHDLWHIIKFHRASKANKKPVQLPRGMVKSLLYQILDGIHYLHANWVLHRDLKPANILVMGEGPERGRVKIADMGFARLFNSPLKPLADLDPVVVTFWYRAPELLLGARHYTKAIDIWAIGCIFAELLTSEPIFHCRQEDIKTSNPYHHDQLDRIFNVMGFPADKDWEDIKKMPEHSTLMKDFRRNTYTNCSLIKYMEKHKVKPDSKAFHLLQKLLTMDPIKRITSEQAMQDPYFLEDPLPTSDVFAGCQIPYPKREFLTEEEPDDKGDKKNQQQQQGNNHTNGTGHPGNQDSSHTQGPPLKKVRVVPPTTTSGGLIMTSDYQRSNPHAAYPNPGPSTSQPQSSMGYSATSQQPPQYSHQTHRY
inactive: [1] -0.05 | [2] -0.108 | [3] 0.202 | [4] 0.017 | [5] -0.045

CFDP1 (UniProt Q9UEE9)
Sequence of UniProt Q9UEE9 (Q9UEE9 whole entry, looked up): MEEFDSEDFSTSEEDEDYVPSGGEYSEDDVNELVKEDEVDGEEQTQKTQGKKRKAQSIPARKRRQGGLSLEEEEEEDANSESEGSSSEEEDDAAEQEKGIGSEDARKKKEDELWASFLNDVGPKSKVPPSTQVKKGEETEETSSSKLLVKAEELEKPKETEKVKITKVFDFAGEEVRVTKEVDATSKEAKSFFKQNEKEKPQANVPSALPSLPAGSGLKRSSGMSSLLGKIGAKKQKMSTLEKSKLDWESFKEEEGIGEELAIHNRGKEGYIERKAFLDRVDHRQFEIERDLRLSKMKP
inactive: [1] 0.051 | [2] -0.03 | [3] -0.017 | [4] -0.03 | [5] -0.124

CDC42BPA isoform 6 (UniProt Q5VT25)
Sequence of UniProt Q5VT25 (Q5VT25 whole entry, looked up): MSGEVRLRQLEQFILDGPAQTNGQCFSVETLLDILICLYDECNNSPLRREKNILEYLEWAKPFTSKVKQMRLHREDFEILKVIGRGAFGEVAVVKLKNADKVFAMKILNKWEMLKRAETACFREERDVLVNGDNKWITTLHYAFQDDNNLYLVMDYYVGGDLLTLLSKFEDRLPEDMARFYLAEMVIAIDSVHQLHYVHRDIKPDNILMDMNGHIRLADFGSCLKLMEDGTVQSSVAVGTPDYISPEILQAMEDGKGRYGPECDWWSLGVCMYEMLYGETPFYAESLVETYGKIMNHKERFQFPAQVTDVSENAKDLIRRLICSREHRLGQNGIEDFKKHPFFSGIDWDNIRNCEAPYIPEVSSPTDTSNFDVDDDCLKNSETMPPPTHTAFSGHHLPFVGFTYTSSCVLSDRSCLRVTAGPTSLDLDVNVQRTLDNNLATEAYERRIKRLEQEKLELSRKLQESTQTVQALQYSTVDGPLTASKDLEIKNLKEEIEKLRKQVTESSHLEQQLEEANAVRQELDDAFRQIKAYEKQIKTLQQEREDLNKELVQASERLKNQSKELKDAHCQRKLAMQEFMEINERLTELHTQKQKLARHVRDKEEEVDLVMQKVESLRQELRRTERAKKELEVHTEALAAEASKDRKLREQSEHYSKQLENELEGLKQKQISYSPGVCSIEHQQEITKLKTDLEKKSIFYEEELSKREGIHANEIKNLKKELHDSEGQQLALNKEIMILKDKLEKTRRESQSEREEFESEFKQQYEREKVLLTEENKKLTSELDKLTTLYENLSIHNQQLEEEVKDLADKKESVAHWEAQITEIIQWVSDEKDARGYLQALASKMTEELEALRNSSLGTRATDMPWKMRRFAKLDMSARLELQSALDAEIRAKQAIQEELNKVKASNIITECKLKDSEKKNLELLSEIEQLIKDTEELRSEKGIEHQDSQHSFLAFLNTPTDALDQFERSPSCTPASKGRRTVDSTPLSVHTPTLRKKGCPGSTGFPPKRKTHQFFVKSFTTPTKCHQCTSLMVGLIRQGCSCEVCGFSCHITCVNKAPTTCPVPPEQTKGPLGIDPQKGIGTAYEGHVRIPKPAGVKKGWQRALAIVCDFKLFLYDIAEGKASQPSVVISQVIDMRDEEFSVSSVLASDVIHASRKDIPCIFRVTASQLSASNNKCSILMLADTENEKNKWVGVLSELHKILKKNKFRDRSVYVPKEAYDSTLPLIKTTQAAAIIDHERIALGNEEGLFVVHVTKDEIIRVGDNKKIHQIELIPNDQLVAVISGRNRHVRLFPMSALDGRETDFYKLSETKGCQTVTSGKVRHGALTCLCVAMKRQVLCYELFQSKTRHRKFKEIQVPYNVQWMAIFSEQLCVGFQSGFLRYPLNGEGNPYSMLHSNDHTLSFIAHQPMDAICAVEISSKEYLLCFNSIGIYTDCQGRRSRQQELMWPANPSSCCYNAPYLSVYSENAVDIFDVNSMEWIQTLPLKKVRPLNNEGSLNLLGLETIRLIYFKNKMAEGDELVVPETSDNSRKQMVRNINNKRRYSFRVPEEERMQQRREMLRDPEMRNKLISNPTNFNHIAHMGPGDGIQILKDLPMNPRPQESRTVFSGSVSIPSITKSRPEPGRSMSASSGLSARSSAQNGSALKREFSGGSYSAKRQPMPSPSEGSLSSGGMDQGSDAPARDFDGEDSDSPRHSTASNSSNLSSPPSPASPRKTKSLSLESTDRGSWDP
inactive: [1] 0.008 | [2] -0.003 | [3] -0.008 | [4] 0.026 | [5] 0.052

CCDC25 (UniProt Q86WR0)
Sequence of UniProt Q86WR0 (Q86WR0 whole entry, looked up): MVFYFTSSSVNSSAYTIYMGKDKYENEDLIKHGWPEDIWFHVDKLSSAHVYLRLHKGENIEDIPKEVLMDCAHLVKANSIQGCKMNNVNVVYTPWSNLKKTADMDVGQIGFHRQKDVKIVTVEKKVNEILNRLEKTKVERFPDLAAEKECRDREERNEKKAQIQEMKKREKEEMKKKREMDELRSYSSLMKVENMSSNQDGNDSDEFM
inactive: [1] 0.008 | [2] 0.035 | [3] 0.023 | [4] -0.015 | [5] 0.164

AURKAIP1 (UniProt Q9NWT8)
inactive: [1] 0.05 | [2] 0.032 | [3] -0.014 | [4] 0.024 | [5] 0.034

CARNMT1 (UniProt Q8N4J0)
Sequence of UniProt Q8N4J0 (Q8N4J0 whole entry, looked up): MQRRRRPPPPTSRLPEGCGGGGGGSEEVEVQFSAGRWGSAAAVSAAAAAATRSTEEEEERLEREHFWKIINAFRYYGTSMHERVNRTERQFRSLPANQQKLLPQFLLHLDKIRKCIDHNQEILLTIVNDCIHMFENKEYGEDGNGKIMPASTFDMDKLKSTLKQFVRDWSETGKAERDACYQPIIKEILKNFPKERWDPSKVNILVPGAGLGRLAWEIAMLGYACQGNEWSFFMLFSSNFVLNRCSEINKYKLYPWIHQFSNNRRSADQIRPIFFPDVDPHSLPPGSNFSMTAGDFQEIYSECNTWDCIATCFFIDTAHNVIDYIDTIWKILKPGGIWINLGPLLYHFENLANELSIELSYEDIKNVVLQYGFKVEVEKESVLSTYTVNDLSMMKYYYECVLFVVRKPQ
inactive: [1] 0.032 | [2] -0.003 | [3] 0.072 | [4] -0.039 | [5] -0.174
